# Bioassay records deposited in PubChem BioAssay by The Scripps Research Institute Molecular Screening Center.
# In the library only some 2.4% were active in any assay of this set; here they are far more common.
# CHO-K1 Ca antag: counter-screen for M1 antagonists: effect in parental CHO-K1 cells | ATP-induced calcium, Fluo-8 fluorescence | inhibition, % at 3 µM | 360,000 tested, 0.6% active | AID 602250;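 active = inhibition above a per-plate cutoff, the plate's mean sample inhibition plus 3 SD, cut at about 24% in these data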;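 note: 0% = DMSO plus EC80 ATP and 100% = DMSO alone without ATP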
# M1 PAM parental: nonselective calcium activators in parental CHO-K1 cells, primary screen, counter-screen for M1 PAM project, cell-based, Fluo-8 calcium fluorescence, full deck, 1536-well. ATP EC20; 0% at ATP EC20, 100% at ATP max. activation, % at 3 µM. 360,000 tested, 0.02% active;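 active = activation above the run cutoff, the mean activation of all test compounds plus 3 SD, cut at about 40% in these data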;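 note: peak over basal fluorescence ratio in a 140 s read after ATP addition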
# M1 ag parental: counter-screen for M1 agonists: effect in parental CHO-K1 cells; Fluo-8 calcium fluorescence; scaled to maximal ATP response, vehicle zero; activation, % at 3 µM; 360,000 tested, 0.48% active; AID 602248, 2012; in the data active = activation above about 15%;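 note: untransfected CHO-K1 host cells lacking M1 receptor as counterscreen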
# CHRM1 agonist: human M1 muscarinic receptor agonists, primary screen, Fluo-8 calcium fluorescence, CHO-K1 cells, HTS. Muscarinic acetylcholine receptor M1 (Homo sapiens), P11229. CHO-K1 hM1, agonist mode; 0% DMSO, 100% acetylcholine EC100. activation, % at 3 µM. 360,000 tested, 0.33% active;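 active = activation above the run's mean compound activation plus 3 SD, cut at about 16% in these data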;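 note: peak over basal fluorescence ratio within a 140 s kinetic read after compound addition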
# Target sequence (P11229 whole entry, looked up): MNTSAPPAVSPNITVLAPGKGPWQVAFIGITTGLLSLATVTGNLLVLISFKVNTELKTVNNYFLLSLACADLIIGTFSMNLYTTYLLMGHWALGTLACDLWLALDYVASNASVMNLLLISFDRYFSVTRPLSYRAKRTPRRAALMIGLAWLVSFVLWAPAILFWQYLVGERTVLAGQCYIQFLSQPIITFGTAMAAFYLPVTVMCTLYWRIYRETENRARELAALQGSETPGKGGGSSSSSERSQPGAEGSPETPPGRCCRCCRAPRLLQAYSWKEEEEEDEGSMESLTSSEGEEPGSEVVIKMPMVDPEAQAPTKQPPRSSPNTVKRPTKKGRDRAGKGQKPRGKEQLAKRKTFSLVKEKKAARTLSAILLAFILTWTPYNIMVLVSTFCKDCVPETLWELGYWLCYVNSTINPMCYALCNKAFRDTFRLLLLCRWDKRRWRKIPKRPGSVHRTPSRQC
# CHRM1 PAM: human M1 muscarinic receptor positive allosteric modulators, primary screen, CHO-K1 cells, Fluo-8 calcium fluorescence, 1536-well | Muscarinic acetylcholine receptor M1 (Homo sapiens), P11229 | CHO-K1 hM1, ACh EC20; 0% = ACh EC20, 100% = maximal ACh | activation, % at 3 µM | 360,000 tested, 0.088% active | AID 588819, 2011; in the data active = activation above about 19%, passing the limit was not always enough
# M1 antag: human M1 muscarinic receptor antagonists, primary screen, CHO-K1 cells, Fluo-8 calcium fluorescence, 1536-well; inhibition, % at 3 µM; AID 588852, 2011; CHO-K1 hM1, ACh EC80 antagonist; 360,000 tested, 1.3% active; Muscarinic acetylcholine receptor M1 (Homo sapiens), P11229;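 active = percent inhibition above its own plate's cutoff, namely the mean of that plate's compound wells plus 3 SD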;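 note: peak over basal fluorescence ratio during 140 s after agonist addition; 0% = ACh EC80 plus DMSO and 100% = DMSO alone without agonist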
# The depositor's hits bear a star; . = no result shown.
SMILES,CHO-K1 Ca antag,M1 PAM parental,M1 ag parental,CHRM1 agonist,CHRM1 PAM,M1 antag
CCN(CC)S(=O)(=O)c1cccc(C(=O)OCC(=O)c2ccc3c(c2)NC(=O)CO3)c1,5.3,-3.5,17.3*,-3.4,-27.3,32.6
COc1cccc(NS(=O)(=O)c2ccc(-n3cccn3)cc2)c1,12.2,-0.4,16.2*,3.7,-17.5,43.9*
O=C(/C=C/c1ccccc1)CC(O)(c1ccccc1)C(F)(F)C(F)F (stereo not given),-6.6,23.5,17.2*,-8.4,-22.2,37.6*
COc1ccc(-n2c(-c3ccccc3)nc(=S)c3c2CCCC3)cc1,-5.4,16.7,4.0,-1.2,5.9,-27.9
Cc1ccc(CN2CCN(/N=C/c3ccc(Cl)c([N+](=O)[O-])c3)CC2)cc1,-3.6,20.0,3.7,-14.5,-6.5,0.9
Cc1cccc(C)c1-c1ccc(CN2C(CC(C)C)C(=O)N(Cc3cn(CCO)nn3)CCS2(=O)=O)cc1 (stereo not given),15.1,3.6,6.9,-3.0,-9.2,28.7*
Cc1ccc2c(c1)N(C(=O)CCC(=O)NC1CCCCCC1)CCO2,9.4,-3.5,-0.3,-2.8,-1.0,-9.8
COCc1c(C(=O)NCC(c2ccco2)N2CCCC2)oc2ccccc12 (stereo not given),-7.6,10.2,0.2,-8.4,-0.1,-3.1
Cc1ccccc1C(=O)Nc1cccc(NC(=S)NC(=O)c2cccs2)c1,2.9,14.4,2.1,-2.5,1.3,-2.8
COc1ccc(NC(=O)c2cc(C3CCCCN3C(=O)c3ccc4c(c3)CCO4)on2)c(C)c1 (stereo not given),-11.3,2.2,0.9,-6.7,-0.2,-11.1
c1ccc(CN2CCN(Cc3nnc(-c4ccccc4)o3)CC2)cc1,-9.1,12.1,2.0,-6.5,-15.6,34.8*
C[C@H](CO)N1C[C@H](C)[C@@H](CN(C)CC2CC2)Oc2c(NC(=O)C3CC3)cccc2C1=O,-4.7,-1.4,0.1,-7.1,-3.0,5.6
FC(F)(F)c1nnc2c(Sc3ccc(Cl)cc3)nc3ccccc3n12,38.7*,-8.7,-0.4,-3.4,-1.6,8.9
C1CCN(C2CCN(c3nc4nonc4nc3N3CCSCC3)CC2)C1,8.2,-5.4,0.2,-10.1,-23.8,26.9*
Cc1ccccc1OCc1nc2ccccc2n1C,-12.6,20.1,0.1,-5.9,5.1,-9.0
CN(N=Nc1nc[nH]c1C(N)=O)C1CCCCC1,0.6,13.3,0.0,3.8,11.2,-8.1
COc1ccc([N+](=O)[O-])cc1NC(=O)COC(=O)c1ccccn1,-10.7,4.0,0.7,-1.3,4.1,-2.9
Cc1cc(C(=O)NN=C2CCCCCCC2)c2ccccc2n1,41.9*,-5.2,-0.1,-4.3,8.4,-6.9
NC(=S)N=Nc1ccc(O)cc1,-13.2,-2.4,0.3,0.1,-5.8,7.0
O=C(NCc1ccccc1Cl)c1ccccc1Oc1ccccc1,-11.7,12.3,-0.2,-5.8,-0.4,-6.5
CC(=O)c1sc(NC(=O)C2(F)C(F)(F)C(F)(F)C(F)(F)C(F)(F)C2(F)F)nc1C,25.6*,1.9,12.6,3.4,-6.3,11.1
Nc1[nH]c(C(=O)c2ccccc2)c(-c2ccncc2)c1C(=O)NCCc1c[nH]c2ccccc12,-1.2,7.3,3.8,.,.,.
N/C(=N\OC(=O)CSc1ccccc1)c1ccccn1,-6.0,7.9,0.2,-0.6,27.9*,-23.7
CC1(c2ccc(OC(F)F)cc2)NC(=O)N(CC(=O)Nc2cccc(F)c2)C1=O (stereo not given),44.3*,-21.7,32.3*,44.5*,-1.2,40.4*
O=C(Nc1ccccc1)c1cc(S(=O)(=O)Nc2cccnc2)ccc1Cl,17.0,-20.0,0.4,-0.8,9.4,-19.6
SMILES,CHO-K1 Ca antag,M1 PAM parental,M1 ag parental,CHRM1 agonist,CHRM1 PAM,M1 antag
CCOC(=O)CSc1ccc2nnc(-c3ccccc3)n2n1,25.9*,-10.7,1.3,-3.3,4.2,-4.2
O=[N+]([O-])c1ccccc1S(=O)(=O)N1CCN(C2CCN(Cc3ccccc3)CC2)CC1,3.1,-3.0,-0.3,-6.4,-21.0,54.2*
CC1CCC(C(C)C)C(OC(=O)CSc2nnc(N)s2)C1 (stereo not given),-3.2,10.0,0.5,-2.7,2.4,-8.9
CC1CCCC(C)N1c1nnc(NC(=O)c2cc(-c3ccc(Br)cc3)on2)s1 (stereo not given),-4.2,14.6,0.6,-5.0,-6.4,8.2
Cc1cc(-c2nnc(CCC(=O)N(C)Cc3cccc4ccccc34)o2)no1,-11.2,10.3,-0.2,-4.9,1.4,-4.0
O=C(CSc1nnc(-c2ccc3c(c2)OCO3)o1)Nc1ncc(Cl)cc1Cl,1.5,23.1,0.1,-6.1,9.4,-7.8
OC(C#CCN1CCCCC1)(c1ccccc1)c1ccccc1,-9.0,18.2,1.9,-7.8,-26.3,100.0*
Cc1cccc(C(=O)NCC(=O)NC(C)c2ccc(-n3ccnc3)cc2)c1 (stereo not given),3.3,13.8,0.4,-5.0,2.1,-1.8
N#CCCN=C(NS(=O)(=O)c1ccccc1)c1ccccc1,-5.5,4.7,1.2,1.0,27.7*,-22.7
CC(=O)N1CCN(Cc2nc(C(c3ccccc3)c3ccccc3)no2)CC1,-1.9,23.0,2.4,-13.2,-13.9,1.6
CCn1c(SCc2cccc(F)c2)nc2c(c1=O)SCC2,-13.1,24.7,-0.2,-0.3,0.2,8.9
COc1cc(C[C@@H]2C(=O)OC[C@H]2Cc2ccc(OC)c(OC)c2)ccc1O,4.4,4.8,11.8,3.3,-23.5,49.6*
COCCNC(=O)c1ccc(CN2CCC(Cc3ccccc3)CC2)cc1,-8.9,10.4,0.4,-8.7,-25.2,42.7*
CC1(C2CCC3C4CCC5CC6(CCC5(C)C4C(=O)CC32C)OCCO6)OCCO1 (stereo not given),-8.7,5.3,-0.1,-5.0,24.9*,-23.8
COc1ccc(C(C)=O)cc1COC(=O)c1cc(=O)c2ccccc2o1,-11.6,19.3,2.3,-9.9,5.0,-14.8
Cc1ccccc1NC(=O)Cc1nnc(SCC(=O)NC2CCCC2)n1C,5.8,-10.8,0.2,0.3,0.9,0.8
Cc1cccc(N(C)C(=O)CCS(=O)(=O)c2cc3c(cc2Cl)NC(=O)CO3)c1,1.1,8.4,1.0,-5.1,6.1,-10.7
